This is a sample that favours compounds with a hit; in the whole collection about 4.5% have one here.
Gli-Sufu antag: Gli-Sufu pathway antagonism | Sufu-KO-LIGHT fibroblasts, Gli luciferase reporter luminescence | inhibition, % at 5 µM | 340,000 compounds, 0.74% hits | AID 588413;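 active = inhibition above about 55%, limit read from the data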
697 NFkB inh: inhibitors of the PMA/ionomycin-induced NF-kB reporter in 697 B cells; 697 B-cell NF-kB luciferase reporter, 16 h; inhibition, % at 4 µM; 330,000 compounds, 0.33% hits; AID 435022; in the data active = inhibition above about 35%
Beta apoptosis: blocks beta cell apoptosis; AID 435005; 300,000 compounds, 0.8% hits; INS-1E cytokine-induced death, ATP luminescence, 48 h; percent of positive-control rescue, neutral wells zero; protection from apoptosis, % (concentration not given with the values);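 active = Every replicate reaches about 75%, or at least half do and their mean reaches it too, limit read from the data; inconclusive = At least half of replicates reach the limit but their mean does not; inactive = Under half of replicates reach the limit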;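 note: higher means more ATP so stronger rescue from cytokine killing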
CSC inhib: cancer stem cell inhibition. inhibition, % at 7.5 µM. 300,000 compounds, 1.1% hits. AID 2717. cancer stem cell-like cells viability, luminescence; in the data active = inhibition above about 75%; inconclusive = no clear call, values can overlap the other calls; tested in HMLE shEcad cells
Jurkat NFkB inh: lowers PMA/ionomycin-induced NF-kB signal in Jurkat cells; PMA/ionomycin-induced NF-kB luciferase reporter, luminescence; inhibition, % at 4 µM; 330,000 compounds, 0.53% hits; AID 435003; in the data active = inhibition above about 50%
Mdm2-MdmX inh: human Mdm2/MdmX binding inhibition; O15151+Q00987; SaOS-2 split-luciferase Mdm2/MdmX complementation, luminescence; inhibition, % at 8 µM; 330,000 compounds, 3% hits;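 active = inhibition of at least 50% at 8 µM in the primary screen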
Target sequence (O15151 whole entry, looked up): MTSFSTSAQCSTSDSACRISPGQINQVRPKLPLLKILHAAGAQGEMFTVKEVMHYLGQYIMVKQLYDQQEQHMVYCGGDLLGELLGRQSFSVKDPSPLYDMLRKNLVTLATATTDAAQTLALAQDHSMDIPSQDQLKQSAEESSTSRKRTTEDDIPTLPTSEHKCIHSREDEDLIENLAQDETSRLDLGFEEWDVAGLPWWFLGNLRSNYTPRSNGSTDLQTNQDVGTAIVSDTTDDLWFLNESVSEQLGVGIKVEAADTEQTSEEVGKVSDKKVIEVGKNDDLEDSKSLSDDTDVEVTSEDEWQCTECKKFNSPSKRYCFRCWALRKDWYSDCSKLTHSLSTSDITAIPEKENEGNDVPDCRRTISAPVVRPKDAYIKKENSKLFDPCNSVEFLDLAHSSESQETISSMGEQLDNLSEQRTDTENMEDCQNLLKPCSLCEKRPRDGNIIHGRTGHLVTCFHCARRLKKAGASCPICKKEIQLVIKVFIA
Target sequence (Q00987 whole entry, looked up): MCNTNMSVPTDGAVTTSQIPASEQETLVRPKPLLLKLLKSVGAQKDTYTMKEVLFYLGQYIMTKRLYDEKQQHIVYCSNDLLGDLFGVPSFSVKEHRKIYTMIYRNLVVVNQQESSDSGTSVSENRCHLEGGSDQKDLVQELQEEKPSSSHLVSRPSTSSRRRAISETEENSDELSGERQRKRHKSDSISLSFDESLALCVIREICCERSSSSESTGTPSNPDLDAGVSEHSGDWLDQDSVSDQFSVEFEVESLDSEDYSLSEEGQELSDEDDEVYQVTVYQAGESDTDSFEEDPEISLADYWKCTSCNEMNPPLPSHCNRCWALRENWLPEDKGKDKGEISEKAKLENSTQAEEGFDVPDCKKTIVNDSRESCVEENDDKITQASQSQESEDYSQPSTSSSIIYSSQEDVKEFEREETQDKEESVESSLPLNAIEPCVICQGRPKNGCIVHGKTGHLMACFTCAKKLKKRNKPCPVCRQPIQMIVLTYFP
Mdm2-MdmX conf: confirmation of human Mdm2/MdmX interaction inhibitors. Mdm2-MdmX binding, luminescent assay. inhibition, % at 8 µM. AID 489028. 10,000 compounds, 55% hits. shares compounds with Mdm2-MdmX inh; in the data active = inhibition above about 40%
Full FLuc ctr: inhibits full-length luciferase, flagging false Mdm2/MdmX hits; inhibition, % at 8 µM; 6,200 compounds, 77% hits; SaOS-2 full-length luciferase counterscreen, luminescence; AID 504607; shares compounds with Mdm2-MdmX inh;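 active = mean inhibition at 8 µM reaching about 37%, which flags the compound as non-specific, limit read from the data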;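 note: p53-null SaOS-2 cells with luciferase driven by a doxycycline-inducible promoter; compound on cells about two nights before reading with doxycycline added after day one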
Hits are given with their value; n = inactive; u = inconclusive; x = no result given.

SMILES | Gli-Sufu antag | 697 NFkB inh | Beta apoptosis | CSC inhib | Jurkat NFkB inh | Mdm2-MdmX inh | Mdm2-MdmX conf | Full FLuc ctr
COc1ccc(C(=O)/C=C/c2ccccc2)c(OC)c1 | n | n | x | n | n | n | x | x
Cn1nnnc1Sc1ncnc2scc(-c3cccc(Br)c3)c12 | n | n | n | 89 | n | 96 | 100 | 49
O=C(Nc1ccccc1Cl)c1sccc1-c1ccccc1 | n | n | n | n | n | n | x | x
COc1ccc(Oc2c(C=O)c3ccccc3n2C)cc1 | n | n | n | n | n | n | x | x
Cc1ccc(NC(=O)CCCN2C(=O)/C(=C/C=C/c3ccccc3)SC2=S)cc1 | n | n | n | n | n | 57 | 41 | 47
Cc1ccc(NC(=S)N(Cc2ccc(Cl)cc2)Cc2ccc(C(=O)O)cc2)cc1Cl | n | n | n | n | n | n | x | x
Cc1cc(NC(=O)CSc2nc3ccccc3c(=O)n2C(C)c2ccccc2)no1 (stereo not drawn) | n | n | n | n | n | 72 | n | x
COC(=O)[C@]1(Cc2ccccc2)N[C@H](c2ccc(-c3cccc(Cl)c3)cc2)[C@@H]2C(=O)N(C)C(=O)[C@@H]21 | n | n | n | n | n | 55 | n | 74
CCc1c(C2(O)CCCCC2)[nH]c2ccc(C(F)(F)F)cc12 | n | n | n | 84 | n | 82 | n | x
COc1ccc(/C=N/n2c(C)nc3ccccc3c2=O)cc1 | n | n | n | n | n | n | x | x
Cc1ccc(S(=O)(=O)N2CCN(S(=O)(=O)c3ccccc3Br)C2=O)cc1 | n | n | x | x | x | n | x | x
CCCCCCc1ccc(N2C[C@H](CCCCC)[C@@H](CC(=O)NCc3ccc(OC)cc3)C2=O)cc1 | n | n | n | n | n | n | x | x
O=C(CCn1cnc(-c2ccccc2)c1-c1ccccc1)N/N=C/c1ccc(O)cc1 | n | n | n | n | n | n | x | x
COc1ccccc1CN1CCC(CNS(=O)(=O)c2cc(-c3onc(C)c3C)ccc2OC)CC1 | n | n | n | n | n | 51.4 | n | x
Cc1cccc(N2C(=O)/C(=C/c3cccnc3)SC2=S)c1 | n | n | n | n | n | n | x | x
NNC(=O)c1csc(COc2cc(Cl)cc(Cl)c2)n1 | n | n | n | n | n | n | x | x
CC1CCCCC1N(C)C1CCN(C(=O)CNC(=O)/C=C/c2cccc(Cl)c2)CC1 (stereo not drawn) | n | n | n | n | n | 53 | 52 | 92
CCC(=O)Nc1cc2nn(-c3ccc(C)cc3)nc2cc1C | n | n | n | n | n | 67 | 67 | 146
CCC(C)NC(=O)C1CCN(S(=O)(=O)c2ccc(-n3cnnn3)cc2)CC1 (stereo not drawn) | n | n | n | n | n | n | x | x
O=C(N/N=C/c1cccnc1)c1cc(-c2ccc(Br)cc2)nc2ccccc12 | n | n | n | n | n | 52 | 56 | 58
CC(C)C[C@H](NC(=O)c1nc[nH]c1C(=O)NC(c1ccccc1)c1ccccc1)C(=O)OC(C)(C)C | n | n | n | 97 | n | 89 | n | x
C=CC[C@H](CC(=O)NCCO)C(=O)NC[C@@H](OC(=O)[C@@H](CC=C)Cc1ccc(F)cc1)c1ccccc1 | n | n | n | x | n | n | x | x
O=C(Nc1cccc(Cl)c1)c1cc(N=Nc2ccc([N+](=O)[O-])cc2Cl)ccc1O | n | n | n | 128.2 | n | 92.2 | 97.0 | 51.4
CC(/C=N\Nc1nnc2c(n1)[nH]c1c(C)cccc12)=C\c1ccco1 | n | n | n | n | n | 90.8 | 40.4 | 57.2
COC(=O)c1ccc(OCCN2CCCCCC2)cc1 | n | n | n | n | n | n | x | x
SMILES | Gli-Sufu antag | 697 NFkB inh | Beta apoptosis | CSC inhib | Jurkat NFkB inh | Mdm2-MdmX inh | Mdm2-MdmX conf | Full FLuc ctr
COc1ccc(NC(=O)c2nnn(CC(=O)Nc3ccc4c(c3)OCO4)c2N)c(OC)c1 | n | n | n | n | n | 52.3 | n | x
O=C(CNc1ccc(Br)cc1)c1ccc(Br)s1 | n | n | n | x | n | n | x | x
CCOC(=O)c1c(NC(=O)c2nn(CC)cc2Br)sc(C)c1C | n | n | n | n | n | n | x | x
COc1cc(/C=N/N=C2\CC3CCC2(C)C3(C)C)ccc1O (stereo not drawn) | n | n | n | n | n | n | x | x
O=C(Nc1cccc(Cl)c1)c1cccc(Oc2ccc([N+](=O)[O-])cc2Cl)c1 | n | n | n | n | n | 60.7 | n | x
Cc1nc2ccc(Br)cn2c1C(=O)N/N=C\c1ccc(C(C)C)cc1 | n | n | x | u | n | 57 | 48 | 64
COCCN(C(=O)COC(=O)/C=C/c1nc2ccccc2s1)c1c(N)n(Cc2ccccc2)c(=O)[nH]c1=O | n | n | n | n | n | 64 | n | x
COc1ccc(OC)c2sc(N(CCCN(C)C)C(=O)CCS(=O)(=O)c3ccccc3)nc12 | n | n | x | n | n | 82 | 77 | n
Cc1cc(C(=O)c2ccc(Cl)cc2)c(NC(=O)CCl)s1 | n | n | n | n | n | 66.8 | n | x
COc1ccc(CCNc2c3ccccc3nc3ccccc23)cc1OC | n | n | 77 | n | n | 50 | n | x

Compound activity: PubChem BioAssay, several laboratories
